This note sets out measurements from PubChem BioAssay AID588493 (Sanford-Burnham Center for Chemical Genomics, 2011).

The whole screen tested about 360,000 compounds, of which about 2,100 (0.58%) were called active. The sample holds actives, similar compounds and a random draw of the others, so the mix is not that of the screen. A number with no mark means an inactive call.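 How the source made its calls: active means inhibition at 20 µM, scaled to each plate's controls, above about 33% (limit read from the data); inactive means the rest.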

Sequence of 26S proteasome non-ATPase regulatory subunit 14 (Homo sapiens) (O00487 whole entry, looked up): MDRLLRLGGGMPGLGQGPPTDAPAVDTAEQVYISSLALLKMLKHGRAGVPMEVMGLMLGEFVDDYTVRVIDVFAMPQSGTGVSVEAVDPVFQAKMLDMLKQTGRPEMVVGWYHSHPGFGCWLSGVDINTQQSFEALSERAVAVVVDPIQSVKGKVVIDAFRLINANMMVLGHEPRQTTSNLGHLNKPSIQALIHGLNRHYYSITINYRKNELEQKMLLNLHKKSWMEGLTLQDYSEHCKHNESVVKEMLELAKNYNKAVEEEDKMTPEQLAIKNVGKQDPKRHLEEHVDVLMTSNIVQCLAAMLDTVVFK

This assay has as its target 26S proteasome non-ATPase regulatory subunit 14 (Homo sapiens) (UniProt O00487). The assay is described as follows: inhibition of 26S proteasome subunit Rpn11 – biochemical, fluorescence polarization, uHTS, primary screen (AID 588493). The conditions noted are these: human 26S proteasome, Ub4-pepOG fluorescence polarization; at 20 µM; hits give high values; 20S core pre-blocked with epoxomicin. A general note: In fluorescence polarisation assays a small probe gives low polarisation when free and higher when bound to something large.
For `C=CC(=O)Nc1ccc(Nc2ccnc(Nc3ccc(N4CCN(C)CC4)cc3)n2)cc1`, the inhibition is 66.1% (active). Turning to `CC(=O)c1sc(N/N=C/c2ccc(C(C)C)cc2)nc1C`, the inhibition is 42.3% (active). Next, `CCOc1ccc(-c2nc(C)sc2CC(=O)O)cc1`: -1.6%; `Cc1ccc(Nc2ccccc2N)cc1`: 53% (active).

Regarding `Cc1cccc(N(C(=O)c2sc(C)nc2C)C(C(=O)NCC2CCCO2)c2ccccc2)c1` (configuration not stated), the inhibition was -7.9%. Next, `O=C(NCc1ccc(Cl)cc1)C1CCN(S(=O)(=O)c2cccs2)CC1`: 4.3%; `O=C(CNC(=O)c1cccnc1)N/N=C/c1cc(Br)c(O)c(Br)c1`: -14.1%. The figure for `CCCNC(=O)CCn1nc(-c2ccccc2)c2ccccc2c1=O` is -1.2%; for `Cc1cc(/C=N/Nc2ccc([N+](=O)[O-])cn2)c(C)n1-c1cccc(C(=O)O)c1` it is 49% (active); for `CC(C)C1N=C2c3ccccc3N=C(SCC(=O)c3ccc(O)c(O)c3)N2C1=O` (configuration not stated) it is -6.6%.

Consider `COC(=O)c1ccc(C(NC(=O)OCc2ccccc2)/C(F)=C/[C@@H](C)C(=O)O)cc1` (some centres not stated), for which the inhibition was -4.9%.

On to `CC(=NCc1ccc2c(c1)OCO2)C1=C(O)c2ccccc2C1=O`, for which the inhibition was -6.8%. As to `O=C(CN1C(=O)CSc2ncccc21)N1CCOCC1`, the inhibition was -4.6%.

Take `Cc1ccc(S(=O)(=O)N[C@@H](Cc2ccccc2)C(=O)N2CCC(C(=O)N[C@H](C(=O)O)C(C)O)CC2)cc1` (some centres not stated): the inhibition was -7.8%.

As for `O=C(CCS(=O)(=O)c1ccc(Br)cc1)NCCc1ccc(Cl)cc1`, the inhibition was -2.9%. Next, `CC(=O)/C(=N\Nc1ccc(Cl)cc1Cl)Sc1cccc2cccnc12`: 78.5% (active); `CCc1ccc(NC(=O)CS(=O)CC(=O)NCCCc2ccccc2)cc1` (configuration not stated): 43.6% (active). Next, `O=C(Nc1cccc(C(=O)O)c1)/C(=C\c1ccccc1)NC(=O)c1ccc(Br)o1`: 1.3%.

Regarding `CCOc1cc(/C=N/NC(=O)CN2CCCCC2)ccc1O`, the inhibition was -1.4%. As to `CCOC(=O)C1(Cc2cccc(OC)c2)CCCN(C(=O)CCSC)C1` (configuration not stated), the inhibition is 5.4%. Next, `COc1ccc(/C=C(\C#N)C(=O)NCCCn2ccnc2)cc1`: -1.5%; `COC(=O)c1c(CCl)noc1C(=O)NC(C)C`: -0.8%; `COc1cccc(C2CC(c3ccccc3)=NN2S(=O)(=O)c2ccccc2)c1OC` (configuration not stated): 1.8%. The figure for `CCOc1ccc(NC(=O)c2ccc(NC(=O)COC(=O)c3ccc(NC(=O)CC#N)cc3)cc2)cc1` is 128% (active); for `O=C(CN1CCc2cc3c(cc2C1)OCCCO3)Nc1ccccc1` it is 1.3%; for `COCC(=O)N1CCCC(C(=O)c2ccc(C(F)(F)F)cc2)C1` (configuration not stated) it is -0.9%. As to `Cc1cccc(NC(=O)CSc2nnc(CCNC(=O)OC(C)(C)C)o2)c1C`, the inhibition is -2.3%. In the case of `Cc1ccc(NC(=O)Cn2c(C)csc2=O)cc1`, the inhibition is -0.6%. The figure for `O=C(NCc1ccccc1)[C@H]1C[C@@H]1[C@H](NP(=O)(c1ccccc1)c1ccccc1)c1ccccc1` is 9.5%; for `CCOC(=O)CSc1nc2ccc(C)cc2n2cnnc12` it is 3.8%. Next, `O=C(CN1CCCC1)Nc1sc2c(c1C(=O)Nc1ccccc1)CCCC2`: -13.4%; `CCOc1cc(/C=C2\SC(N3CCCC(C)C3)=NC2=O)ccc1O` (configuration not stated): 62.1% (active). The figure for `Cc1cccc(-n2c(SCC(N)=O)nc3c(c2=O)C2(CCCCC2)Cc2ccccc2-3)c1` is 14.6%; for `Cc1ccc(/C=N/NC(=O)C2=NNC(c3ccccc3)(c3ccccc3)C2)c(O)c1` it is 3.5%. `CCn1c(/C=N/NC(=O)c2ccc(OC)cc2)nc2ccccc21`: the inhibition was -5.8%.

Regarding `CCOc1ccc(C(=O)Nc2ccc(S(=O)(=O)NCC3CCCO3)cc2)cc1OCC` (configuration not stated), the inhibition was -3.2%. Next, `Oc1ccc(/C=N/Nc2nc(-c3ccccc3F)nc3ccccc23)c(O)c1`: 43.1% (active); `O=C(CCN1CCN(C/C=C/c2ccccc2)CC1)Nc1cccc(F)c1`: 2.3%.

With `O=C(NNC(=O)c1ccc(-c2ccccc2)cc1)Nc1ccccc1`, the inhibition was -0.3%. The figure for `COc1ccc(NC(=O)C(CC(C)C)NS(=O)(=O)c2ccc3c(c2)CCN3C(C)=O)cc1OC` (configuration not stated) is 6.4%; for `NC(=O)Cc1ccc2sc(-c3ccccc3)nc2c1` it is 4.7%.

Regarding `C=CCc1cc(S(=O)(=O)c2ccc(O)c(CC=C)c2)ccc1O`, the inhibition is -1.3%. Consider `Cc1ccc(Nc2nc(N)nc(CSc3nnc(C)s3)n2)cc1`, for which the inhibition is -0.4%. Next, `COc1ccc(C(=O)NCc2ccc(Cl)cc2)cc1S(=O)(=O)N1CCCC1`: -4.5%; `CCN1CCN(c2cc3nc(C)n(Cc4ccccc4)c(=O)c3cc2NC(=O)c2ccccc2F)CC1`: 47.3% (active). Next, `CN(C)C(=O)c1ccc(NC(=O)c2ccccc2-c2ccccc2)cc1`: 7%; `Cc1ccc2[nH]c(=O)c(COC(=O)c3ccccn3)cc2c1`: -5.9%; `C=CCn1c(-c2ccccc2OCC)n[nH]c1=S`: -4.4%. The figure for `CCC(=O)N(CCc1ccccc1)Cc1cc2cc(C)ccc2[nH]c1=O` is -6.2%; for `Cc1nc2ccccc2nc(=O)c1NNc1ccc([N+](=O)[O-])cc1` it is 43.9% (active). For `CSC1=N/C(=C\C=C\c2cccs2)C(=O)S1`, the inhibition was 41.3% (active).

As for `CCCCN(C(=O)C1CCC1)c1c(N)n(Cc2ccccc2)c(=O)[nH]c1=O`, the inhibition was -10.9%. Next, `CSc1ccc(C#N)cc1NC(=O)c1cccc(Cl)c1`: 7.6%; `CCNC(=S)Nc1ccc2c(c1)c(=O)n(C)n2Cc1ccc(Cl)cc1`: 8.6%. Next, `COc1cc(OC)cc(C(=O)Nc2ncc3c(n2)CC(C)(C)CC3=O)c1`: 1.2%.

`Cc1cccc(OCc2nnc(SCc3nc4cc(C(F)(F)F)ccc4c(=O)[nH]3)o2)c1`: the inhibition is 46.5% (active).

Turning to `O=C(CSc1nc2ccccc2c(=O)[nH]1)Nc1nc(-c2ccc(Br)cc2)cs1`, the inhibition is 132% (active). Take `O=c1cc(CN2CCCCCCC2)c2c(ccc3ccccc32)o1`: the inhibition was 6.4%. Next, `Cn1c(C(=O)N2CCC(C(N)=O)CC2)cc2c(=O)n(C)c3ccccc3c21`: -3.7%. The figure for `O=C(Nc1ccc(-c2nnc(-c3ccccc3)o2)cc1)c1ccc(Br)o1` is 56.9% (active). Next, `COC(=O)c1ccc(C(=O)OC)c(NC(=S)N2CCN(c3ccc(F)cc3)CC2)c1`: -2.6%; `O=C(/C=C/c1cccs1)c1cc(Cl)ccc1OC(=O)N1CCOCC1`: 1.7%; `Cc1ccc(CCNC(=O)CN2C(=O)CSc3ccc(S(=O)(=O)N4CCOCC4)cc32)cc1`: -1.8%.

In the case of `O=C(Nc1cc(Br)ccc1F)c1nc[nH]c1C(=O)NCc1ccccc1`, the inhibition was -6.2%. The figure for `COCCCn1c(CCC(=O)O)ccc1-c1ccc(F)cc1` is 6.6%; for `O=C(OCCOCn1cc(Br)c(=O)[nH]c1=O)c1ccccc1` it is 0.6%; for `CCC/C=C(\CCC)C(NC(=O)Cc1ccccc1)c1ccc(C(=O)OC)cc1` (configuration not stated) it is 40.7% (active). Next, `CC1CCCCC1NC(=O)CCS(=O)(=O)c1cccc2nonc12` (configuration not stated): -3.4%; `N#CCC(=O)Nc1ccc(C(=O)OCC(=O)Nc2sc3c(c2C#N)CCCC3)cc1`: 39.6%. `COC(=O)[C@H](C(C)C)n1c(C)c(C(C)=O)c(C(C)=O)c1C`: the inhibition is 3.5%. Next, `Cc1cc(/C=N/NC(=O)CC2(C)OCCO2)c(C)n1-c1ccc(Cl)c(Cl)c1`: 4.1%. Take `O=C(OCC(=O)N1CCOCC1)c1ccc(N2CCOCC2)c([N+](=O)[O-])c1`: the inhibition is 1.7%. Next, `O=C(Nc1ccc(-c2cscn2)cc1)C1CCCN(Cc2ccc(CO)o2)C1` (configuration not stated): -1.3%; `Cc1cc(C)c(-c2csc(NC(=O)CCCc3nc4ccccc4c(=O)[nH]3)n2)c(C)c1`: 8.9%; `COc1cccc(NC(=O)C(C)Oc2ccccc2)c1` (configuration not stated): 112% (active). Next, `O=C(Nc1cccc(Cl)c1)c1cc(S(=O)(=O)N2CCCCC2)c[nH]1`: 3.9%; `CNC(=O)NCCN1CCCC1=O`: -0.3%. The figure for `CCOC(=O)n1c(SCC(=O)N(CC)CC)nc2ccccc21` is 4%; for `Cc1ccc(CSCC2Nc3ccc(C(=O)N4CCN(c5ccc(F)cc5)CC4)cc3NC2=O)cc1` (configuration not stated) it is 109% (active); for `Cc1ccc(C(=O)N2CCCC2)c(F)c1F` it is -4.7%.

For `CCCCCCSc1ccc([C@@H]2[C@H]3C(=O)N(CC)C(=O)[C@H]3[C@]3(C(=O)OC)CCCCN23)cc1`, the inhibition is 40.3% (active).

In the case of `O=C(c1ccc(OC2CCN(C(=O)c3cccnc3)CC2)cc1)N1CCCCCC1`, the inhibition was -0.5%. For the molecule `O=[N+]([O-])c1cc(S(=O)(=O)Nc2cccc(Cl)c2)ccc1N=Nc1c(O)[nH]c2ccccc12`, the inhibition is -18%. Next, `Cc1ccc2[nH]c(C(=O)O)c(NC(=O)c3ccccc3[N+](=O)[O-])c2c1`: 3.4%; `NC(=O)c1cc(S(=O)(=O)NCCCc2ccco2)cs1`: -4.1%; `CSc1nccc(NC(=O)c2ccc(C(C)(C)C)cc2)n1`: 0.3%. Consider `CCC(C)N1CC(=O)N2Cc3[nH]c4ccccc4c3C[C@H]2C1=O` (some centres not stated), for which the inhibition is 7.3%. Next, `COc1ccc(-c2nc3n(c2Br)CCC3)cc1`: 6.5%; `O=[N+]([O-])c1ccc(C(S(=O)(=O)Cc2ccccc2)S(=O)(=O)Cc2ccccc2)cc1`: -4%. In the case of `O=C1NC(Nc2nc3ccccc3s2)(C(F)(F)F)C(=O)N1C1CCCCC1` (configuration not stated), the inhibition is 3.6%. Turning to `CCNC(=O)C1(C)CCCN(Cc2noc(-c3ccccc3OC)n2)C1` (configuration not stated), the inhibition was 2.1%. The figure for `O=S(=O)(c1cccc(S(=O)(=O)N2CCC(n3nnc4ccccc43)CC2)c1)N1CCCCC1` is 4.9%.

Broadly, the inhibition is the drop in the measured response relative to a control, in per cent.
